Experimental data published in publication PMC12864922, “TDP-43 directly inhibits mRNA accumulation in neurites through modulation of mRNA stability”.
Over roughly 9,900 sequences, “r (bound/input frequency ratio)” has its median near 0.7; the highest 2% begin near 6.5. The entries come from a sample that favours the highest values as a whole.

B1: ENSMUSG00000043670.217|Diras1|25:29;58:70;94:99;102:106;111:115;225:229 (ssRNA)
RNA: GGGAGUUCUACAGUCCGACGAUCGCUUCGAUAUCCGCAUGCUAGGAUGGGGUGUUCUUGCACCACUUACACAUCUUAGUGAGACCACAGUGUAAGUGGCCCACACACACACACGGGGGGGGCACCUAGACAUUGUGCACACACUCAUACGCUCACACAUUUCAGGGGUGGGUGACACAGGCCUGUCUGAUGAGCACCAGGUCUGUUCCAGGCUGUGGCAAGCUGGCUCCUGGCUCAGAAGUGACAAAGCUGCAGUACAGAGGCCUCACACACAGGUCAUCACCUCACAGUGGCUACAGACCAGCUCUUGCGGUCGCACUAGUGUGGAAUUCUCGGGUGUCAAGG
B2: ENSMUSG00000042529.426|Kcnj12|5:15;38:43;200:204 (ssRNA)
RNA: GGGAGUUCUACAGUCCGACGAUCGCUUCGAUAUCCGCAUGCUACAGGCACACACAUACUGAAUGUCAGUGGCUUGGGUGCACACACGAGAGAGAGAGAGAGAGAGAGAGAGAGAGAGAGAGAGAGAGAGAGAGAGAGCUGCACAGGAUGAAGCAGCUGCCCUGAGCCCAUCUGGUGCUGUGCACCUGGUCCUUGUCCAGCCGAGGGCCUGGGGGCAGAAGAACACACCAUAGGGAGGCCCUUCAUACGGUGUCUGCCCUAUGUGAGGUCAUAGAAUGUUAAAUCUAUUUUAAACGGUGAAACUCUCUUGCGGUCGCACUAGUGUGGAAUUCUCGGGUGUCAAGG
B3: ENSMUSG00000042529.427|Kcnj12|1:9;32:37;194:198 (ssRNA)
RNA: GGGAGUUCUACAGUCCGACGAUCGCUUCGAUAUCCGCAUGCUACACACAUACUGAAUGUCAGUGGCUUGGGUGCACACACGAGAGAGAGAGAGAGAGAGAGAGAGAGAGAGAGAGAGAGAGAGAGAGAGAGCUGCACAGGAUGAAGCAGCUGCCCUGAGCCCAUCUGGUGCUGUGCACCUGGUCCUUGUCCAGCCGAGGGCCUGGGGGCAGAAGAACACACCAUAGGGAGGCCCUUCAUACGGUGUCUGCCCUAUGUGAGGUCAUAGAAUGUUAAAUCUAUUUUAAACGGUGAAACUGGAGAACUCUUGCGGUCGCACUAGUGUGGAAUUCUCGGGUGUCAAGG
B4: ENSMUSG00000042529.423|Kcnj12|7:11;23:33;56:61;218:222 (ssRNA)
RNA: GGGAGUUCUACAGUCCGACGAUCGCUUCGAUAUCCGCAUGCUAGUGAGGCACACGAGGUCCCAGGCACACACAUACUGAAUGUCAGUGGCUUGGGUGCACACACGAGAGAGAGAGAGAGAGAGAGAGAGAGAGAGAGAGAGAGAGAGAGAGAGAGCUGCACAGGAUGAAGCAGCUGCCCUGAGCCCAUCUGGUGCUGUGCACCUGGUCCUUGUCCAGCCGAGGGCCUGGGGGCAGAAGAACACACCAUAGGGAGGCCCUUCAUACGGUGUCUGCCCUAUGUGAGGUCAUAGAAUGUUAAAUCUCUCUUGCGGUCGCACUAGUGUGGAAUUCUCGGGUGUCAAGG
B5: ENSMUSG00000042529.422|Kcnj12|4:9;13:17;29:39;62:67;224:228 (ssRNA)
RNA: GGGAGUUCUACAGUCCGACGAUCGCUUCGAUAUCCGCAUGCUAACAACACACAGGCACACGAGGUCCCAGGCACACACAUACUGAAUGUCAGUGGCUUGGGUGCACACACGAGAGAGAGAGAGAGAGAGAGAGAGAGAGAGAGAGAGAGAGAGAGAGAGAGCUGCACAGGAUGAAGCAGCUGCCCUGAGCCCAUCUGGUGCUGUGCACCUGGUCCUUGUCCAGCCGAGGGCCUGGGGGCAGAAGAACACACCAUAGGGAGGCCCUUCAUACGGUGUCUGCCCUAUGUGAGGUCAUAGAAUGUUCUCUUGCGGUCGCACUAGUGUGGAAUUCUCGGGUGUCAAGG
B6: ENSMUSG00000042529.419|Kcnj12|1:17;22:27;31:35;47:57;80:85;242:246 (ssRNA)
RNA: GGGAGUUCUACAGUCCGACGAUCGCUUCGAUAUCCGCAUGCUACACACACACACACACACAACAACACACAGGCACACGAGGUCCCAGGCACACACAUACUGAAUGUCAGUGGCUUGGGUGCACACACGAGAGAGAGAGAGAGAGAGAGAGAGAGAGAGAGAGAGAGAGAGAGAGAGAGCUGCACAGGAUGAAGCAGCUGCCCUGAGCCCAUCUGGUGCUGUGCACCUGGUCCUUGUCCAGCCGAGGGCCUGGGGGCAGAAGAACACACCAUAGGGAGGCCCUUCAUACGGUGUCUGCCCUAUCUCUUGCGGUCGCACUAGUGUGGAAUUCUCGGGUGUCAAGG
B7: ENSMUSG00000042529.420|Kcnj12|1:11;16:21;25:29;41:51;74:79;236:240 (ssRNA)
RNA: GGGAGUUCUACAGUCCGACGAUCGCUUCGAUAUCCGCAUGCUACACACACACACAACAACACACAGGCACACGAGGUCCCAGGCACACACAUACUGAAUGUCAGUGGCUUGGGUGCACACACGAGAGAGAGAGAGAGAGAGAGAGAGAGAGAGAGAGAGAGAGAGAGAGAGAGCUGCACAGGAUGAAGCAGCUGCCCUGAGCCCAUCUGGUGCUGUGCACCUGGUCCUUGUCCAGCCGAGGGCCUGGGGGCAGAAGAACACACCAUAGGGAGGCCCUUCAUACGGUGUCUGCCCUAUGUGAGGCUCUUGCGGUCGCACUAGUGUGGAAUUCUCGGGUGUCAAGG
B8: ENSMUSG00000042529.425|Kcnj12|11:21;44:49;206:210 (ssRNA)
RNA: GGGAGUUCUACAGUCCGACGAUCGCUUCGAUAUCCGCAUGCUAAGGUCCCAGGCACACACAUACUGAAUGUCAGUGGCUUGGGUGCACACACGAGAGAGAGAGAGAGAGAGAGAGAGAGAGAGAGAGAGAGAGAGAGAGAGAGCUGCACAGGAUGAAGCAGCUGCCCUGAGCCCAUCUGGUGCUGUGCACCUGGUCCUUGUCCAGCCGAGGGCCUGGGGGCAGAAGAACACACCAUAGGGAGGCCCUUCAUACGGUGUCUGCCCUAUGUGAGGUCAUAGAAUGUUAAAUCUAUUUUAAACGGUCUCUUGCGGUCGCACUAGUGUGGAAUUCUCGGGUGUCAAGG
B9: ENSMUSG00000042529.424|Kcnj12|1:5;17:27;50:55;212:216 (ssRNA)
RNA: GGGAGUUCUACAGUCCGACGAUCGCUUCGAUAUCCGCAUGCUACACACGAGGUCCCAGGCACACACAUACUGAAUGUCAGUGGCUUGGGUGCACACACGAGAGAGAGAGAGAGAGAGAGAGAGAGAGAGAGAGAGAGAGAGAGAGAGAGCUGCACAGGAUGAAGCAGCUGCCCUGAGCCCAUCUGGUGCUGUGCACCUGGUCCUUGUCCAGCCGAGGGCCUGGGGGCAGAAGAACACACCAUAGGGAGGCCCUUCAUACGGUGUCUGCCCUAUGUGAGGUCAUAGAAUGUUAAAUCUAUUUUACUCUUGCGGUCGCACUAGUGUGGAAUUCUCGGGUGUCAAGG
B10: ENSMUSG00000042529.421|Kcnj12|1:5;10:15;19:23;35:45;68:73;230:234 (ssRNA)
RNA: GGGAGUUCUACAGUCCGACGAUCGCUUCGAUAUCCGCAUGCUACACACAACAACACACAGGCACACGAGGUCCCAGGCACACACAUACUGAAUGUCAGUGGCUUGGGUGCACACACGAGAGAGAGAGAGAGAGAGAGAGAGAGAGAGAGAGAGAGAGAGAGAGAGAGCUGCACAGGAUGAAGCAGCUGCCCUGAGCCCAUCUGGUGCUGUGCACCUGGUCCUUGUCCAGCCGAGGGCCUGGGGGCAGAAGAACACACCAUAGGGAGGCCCUUCAUACGGUGUCUGCCCUAUGUGAGGUCAUAGCUCUUGCGGUCGCACUAGUGUGGAAUUCUCGGGUGUCAAGG

The binders below were run against TDP-43 (Homo sapiens, UniProt Q13148 1-414) (assay: RNA Bind-n-Seq with designed 260-mer pool; 25 mM Tris-HCl, 150 mM KCl, 3 mM MgCl2, BSA (printed 500 mg/mL), 20 units/mL SUPERase IN; pH not stated; 500 nM RNA pool, 1 h, 4 C; TDP-43 5, 50, 500 nM; high values mean tight binding). Details: protein: recombinant; tags: SBP (GST cleaved off with PreScission; pGEX-GST-SBP).
Chain of TDP-43 (Q13148 whole entry): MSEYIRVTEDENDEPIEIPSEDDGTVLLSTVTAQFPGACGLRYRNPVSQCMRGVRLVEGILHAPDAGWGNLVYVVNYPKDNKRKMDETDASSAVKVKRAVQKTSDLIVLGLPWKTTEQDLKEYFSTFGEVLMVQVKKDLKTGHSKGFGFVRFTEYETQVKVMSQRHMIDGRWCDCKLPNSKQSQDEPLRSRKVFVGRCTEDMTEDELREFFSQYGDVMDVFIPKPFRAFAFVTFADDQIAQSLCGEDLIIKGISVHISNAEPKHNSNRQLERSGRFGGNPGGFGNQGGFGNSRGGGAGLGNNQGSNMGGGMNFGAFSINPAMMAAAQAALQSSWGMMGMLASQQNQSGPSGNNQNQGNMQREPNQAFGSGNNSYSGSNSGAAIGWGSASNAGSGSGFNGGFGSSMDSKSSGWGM
Summary of the method: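 Duplicate measurements used two independent batches of recombinant SBP-tagged TDP-43, which was captured on streptavidin beads at 5, 50 or 500 nM. The beads were incubated with 500 nM of an in vitro-transcribed 260-nt 3′ UTR oligo pool for 1 h at 4 °C in 25 mM Tris-HCl, 150 mM KCl, 3 mM MgCl2, BSA and SUPERase IN. After washing, biotin elution, reverse transcription, PCR amplification and sequencing, binding was expressed as R: each oligo's normalized read abundance in the bound sample over its abundance in input.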

First: B1
Second: B2
The binding signal of the first is lower: 0.883 R (bound/input frequency ratio) for the first, 5.67 R (bound/input frequency ratio) for the second.

Going from B3 to B4, the binding signal rises from 5.49 R (bound/input frequency ratio) to 7.58 R (bound/input frequency ratio).

First: B5
Second: B6
The binding signal of the first is lower: 6.32 R (bound/input frequency ratio) for the first, 6.45 R (bound/input frequency ratio) for the second.

Going from B7 to B8, the binding signal rises from 4.97 R (bound/input frequency ratio) to 6.2 R (bound/input frequency ratio).

Compared with B9, B10 is higher in binding signal: 6.55 R (bound/input frequency ratio) for the first, 7.21 R (bound/input frequency ratio) for the second.
